PubChem BioAssay (NCATS)
Several values for one entry are separate records, joined by “and”; a condition that tells them apart may be missing. Identical values can stand only once. Records with an inconclusive call do not appear. Activity calls are given as the source filed them. Unless noted, the call rests on the fitted dose curve; in most records, active means well fitted curve in the direction sought with a large enough effect; inconclusive means small, poorly fitted or top-dose-only effect, or another doubt; inactive means no such curve, though single readings can be large; an effect the other way counts as inactive or inconclusive.

Experiments:
[1] = AP1 Signaling Pathway (AID 357; active means well fitted curve in either direction with a large enough effect, not every such curve was filed as active;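 further: ME-180 reporter cells stimulated with EGF at its EC50 level; on the % scale 0 is the no-effect control and ±100 the full control effect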); conditions: ME-180 AP-1-bla reporter, EGF-induced, beta-lactamase ratio, 5 h
Outline: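 In this screen, ME-180 cells in Opti-MEM with 0.5% dialyzed FBS received EC50 EGF and compound titrations for 5 h. AP-1 reporter beta-lactamase was detected via CCF4 ratio, giving AC50 for positive and negative modulators.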

[2] = biological target: Cytochrome P450 1A2 (Homo sapiens) (UniProt P05177); test: p450-cyp1a2 (AID 410; calls by dose curve;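 further: -100% = full effect of reference inhibitor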); conditions: recombinant CYP1A2, luciferin-ME demethylation, luminescence; series mostly up to 57 µM
Outline: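 Luminescent readout of luciferin formed from Luciferin-ME by human CYP1A2; data normalized against complete inhibition by 57 uM furafylline. Enzyme 20nM, substrate 100uM at Km, 100mM KPO4 buffer, 60 min reaction at room temperature.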

[3] = NFAT Signaling Pathway (AID 444; active means well fitted curve in either direction with a large enough effect, not every such curve was filed as active;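 further: carbachol stimulus at about its EC50 of 1 µM final; on the % scale 0 is the no-effect control and ±100 the full control effect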); conditions: Jurkat NFAT-bla M1, carbachol, beta-lactamase ratio, 5 h
Outline: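 Jurkat cells with NFAT-driven β-lactamase reporter and co-expressed M1 receptor, stimulated with carbachol (final 1 uM, ~EC50), compound titration, 5 h at 37 °C. CCF4 loaded 1 h at RT; 460/530 nm ratio gave %activity and AC50.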

[4] = Stat Signaling Pathway (AID 446; active means well fitted curve in either direction with a large enough effect, not every such curve was filed as active;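 further: ME-180 cervical cancer cells given 40 pM IL-6 alongside compound; SIE-controlled beta-lactamase reporter measured as 460/530 nm FRET emission ratio; on the % scale 0 is the no-effect control and ±100 the full control effect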); conditions: ME-180 SIE beta-lactamase reporter, IL-6 stimulated, 5 h
Outline: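 Screening format detects activators and inhibitors alike: ME-180 SIE-bla cells stimulated at 40 pM IL-6 for 5 hrs with compound, then dual-emission beta-lactamase read at 405 nm excitation.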

[5] = biological target: Glucocorticoid receptor (Homo sapiens) (UniProt P04150); test: GR-GFP Redistribution (AID 450;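 active means compounds whose dose series gives a full or clear partial fitted curve of increased nuclear translocation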; further: potency means the concentration at half of the fitted maximal effect); conditions: U2OS GR-GFP nuclear translocation, laser cytometry, 2 h
[6] = biological target: Mitogen-activated protein kinase 10 (Mus musculus) (UniProt Q61831); test: JNK3 AlphaScreen Assay (AID 530; active means well fitted curve in either direction with a large enough effect, not every such curve was filed as active;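 further: kinase came from lysate of stimulated human HepG2 cells; signal reports phosphorylation of biotinylated GST-cJun 1-79 at Ser73 with 10 µM ATP; on the % scale 0 is the no-effect control and ±100 the full control effect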); conditions: JNK3 lysate, c-Jun phosphorylation; series mostly up to 57.1 µM
Outline: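 Pre-activated (IL-1β/TNFα) JNK3 in HepG2 lysates phosphorylates biotin-GST-cJun(1-79), 10 uM ATP; anti-phospho-cJun(Ser73) AlphaScreen read at room temperature, pH 7.6 Tris buffer. Compounds pre-incubated 15 min as titrations.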

[7] = biological target: 3',5'-cyclic-AMP phosphodiesterase 4B (Homo sapiens) (UniProt Q07343); test: qHTS Assay for Inhibitors of PDE-IV (AID 607; active means well fitted activation curve with a large enough effect in the main read-out, with a control signal flat, not every such curve was filed as active; further: % of control where 0% means no effect); conditions: HEK293 ACTOne CNG channel cells, membrane potential fluorescence; series mostly up to 22.9 µM
Outline: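 The readout is membrane depolarisation from a cAMP-sensing CNG channel, detected with a potential dye at ex 535/em 590. Cells were HEK293-derived (endogenous PDE-IV) at 1000 cells/well, titrated up to 22.9 uM final.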

[8] = biological target: Guanine nucleotide-binding protein G(i) subunit alpha-1 (Homo sapiens) (UniProt P63096); test: qHTS Assay for Inhibitors of RGS12 GoLoco Motif Activity (Green Fluorophore) (AID 879); conditions: Galphai1/FITC-RGS12 GoLoco peptide, fluorescence polarization; series mostly up to 57.1 µM;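 further: 0% = labeled peptide with Gαi1 and full inhibition = labeled peptide alone without protein; negative values mean loss of peptide binding seen as reduced polarization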
Outline: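 Fluorescence polarization assay: 50 nM Gαi1 with 10 nM FITC-labeled RGS12 GoLoco peptide in 10 mM Tris pH 7.5, 150 mM NaCl, 0.1 mM GDP, 0.05% NP40, 10 min at room temperature with compound.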

[9] = biological target: Pyruvate kinase (Leishmania mexicana) (UniProt Q27686); test: qHTS Validation Assay for Inhibitors of Leishmania Mexicana Pyruvate Kinase (AID 945);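 further: 0% = DMSO only neutral control wells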; conditions: purified L. mexicana pyruvate kinase, enzyme activity, E451W mutant enzyme; series mostly up to 57.5 µM
Outline: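 The enzyme is a highly purified E451W mutant of LmPYK used at 0.2 nM. It converts 0.5 mM PEP and 0.1 mM ADP over 1 h at room temperature; product ATP is quantified by luciferase luminescence relative to DMSO controls.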

[10] = biological target: Pyruvate kinase PKM (Homo sapiens) (UniProt P14618); test: qHTS Assay for Activators of Human Muscle Pyruvate Kinase (AID 954; active means well fitted curve in the direction sought with a large enough effect, not every such curve was filed as active;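 further: 0% = uninhibited enzyme and -100% = no enzyme or full thiadiazolimine inhibition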); conditions: purified human muscle pyruvate kinase, luciferase-coupled luminescence, 1 h; series mostly up to 57.5 µM
Outline: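 Reaction: 0.1 nM purified PKM2 with 0.5 mM phosphoenolpyruvate and 0.1 mM ADP, room temperature, 1 h. Readout: luciferase-based ATP luminescence after stop reagent. Activators judged against a 0.3 nM enzyme column.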

[11] = biological target: alpha-glucosidase (Oryza sativa, rice) (UniProt Q653V4); test: Counterscreen for Glucocerebrosidase Inhibitors: qHTS Assay for Rice alpha-Glucosidase at pH 5.0 (AID 997); conditions: rice alpha-glucosidase enzyme activity; series mostly up to 76.9 µM;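 further: 0% = full activity with enzyme and -100% = basal without enzyme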
Outline: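 Rice alpha-glucosidase (4 nM final) with 400 uM 4-methylumbelliferyl-alpha-D-glucopyranoside in citrate buffer pH 5.0, 20 min at room temperature, stopped at pH 10; fluorescence 365/440 nm, compounds 0.7 nM–77 uM, AC50 from Hill fits.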

[12] = qHTS Assay for Lipid Storage Modulators (AID 1519; calls by dose curve); conditions: Drosophila S3 cells, BODIPY lipid droplet/cell ratio, laser cytometry, cells loaded with oleic acid; for activity change, negative = inhibition: at 25.7 µM (top of the series)
Outline: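 Cells seeded at 5,000 per well were treated with compounds over a concentration series and loaded with oleic acid (400 uM, as added). Lipid droplet fluorescence (488 nm excitation, 500-530 nm channel) was read by laser-scanning cytometry and normalized to 20 uM Triacsin C.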

[13] = biological target: ATP-dependent 6-phosphofructokinase (Trypanosoma brucei brucei) (UniProt O15648); test: qHTS Assay to Find Inhibitors of T. brucei phosphofructokinase: hit validation (AID 492961); conditions: T. brucei PFK, ADP-Glo luminescence; series mostly up to 24.3 µM
Outline: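 Inhibition of parasite PFK is measured as reduced ADP formation, quantified via luciferase after ATP depletion. Assay used 0.1 mM ATP, 0.5 mM F6P, 1.25 nM enzyme, 45 min incubation.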

[14] = biological target: Ubiquitin carboxyl-terminal hydrolase 1 (Homo sapiens) (UniProt O94782); test: Inhibitors of USP1/UAF1: Pilot qHTS (AID 504865); conditions: purified USP1/UAF1, Ub-rhodamine cleavage fluorescence; series mostly up to 54.9 µM;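 further: rhodamine fluorescence freed from ubiquitin-rhodamine substrate followed over time; top concentration of the series differs between compounds; on the % scale 0 is the no-effect control and ±100 the full control effect; nearly all actives have a fitted effect of over 35% in size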
Outline: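 Enzyme-free wells gave the negative control, while test wells held 1nM USP1/UAF1 preincubated with compound for 15 min at room temperature. Ub-Rho at 150nM final started the reaction, and fluorescence at 480/540 nm was recorded kinetically.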

[15] = biological target: Luciferin 4-monooxygenase (Photinus pyralis) (UniProt P08659); test: Biochemical firefly luciferase enzyme assay for NPC (AID 624030);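 further: purified P. pyralis luciferase at 10 nM with luciferin and ATP substrate; 0% = DMSO and -100% = full luciferase inhibition by PTC124 control; nearly all actives have a fitted effect of over 70% in size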; conditions: purified P. pyralis luciferase, luminescence, 5 min; series mostly up to 58.6 µM
Outline: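 Purified P. pyralis luciferase at 10 nM in 50 mM Tris Acetate (final), luminescence read within 5 minutes of enzyme addition to compounds. Activity normalised to PTC124 versus DMSO; concentration-response curves classed by r2, magnitude and activity.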

[16] = qHTS profiling for inhibitors of Plasmodium falciparum proliferation (AID 504749);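 further: 0% = DMSO vehicle and full inhibition = artemisinin control; nearly all actives have a fitted effect of over 60% in size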; conditions: P. falciparum in erythrocytes, SYBR Green DNA, 72 h, at 28.7 µM (top of the series)
Outline: (§1)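 P. falciparum-infected erythrocytes (0.3% parasitemia, 2.5% hematocrit) incubated with compound 72 h at 37 C, 5% CO2. Parasite DNA detected by SYBR Green after lysis, overnight at room temperature; normalised to 0.29 uM artemisinin and DMSO.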

AS120 = test: as above; conditions: P. falciparum in erythrocytes, SYBR Green DNA, 72 h; series mostly up to 28.7 µM
Outline: as §1

CP238 = test: as above; conditions: P. falciparum in erythrocytes, SYBR Green DNA, 72 h; series mostly up to 12.8 µM
Outline: as §1

FAB9 = test: as above; conditions: P. falciparum in erythrocytes, SYBR Green DNA, 72 h; series mostly up to 12.8 µM
Outline: as §1

[17] = biological target: Glucocorticoid receptor (Homo sapiens) (UniProt P04150); test: GR-EFC Redistribution (AID 451; calls by dose curve; further: potency means the concentration at half of the fitted maximal effect); conditions: CHO-K1 GR-EFC translocation, beta-gal luminescence, 2 h
Outline: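 CHO-K1 cells expressing nuclear EA and GR-ED fragments of b-gal; compounds titrated up to 46 uM final, 2 h at 37 C. GR nuclear translocation read as complemented b-gal luminescence after 1 h RT detection.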

[18] = measured here: cell count channel max response
[19] = measured here: lipid channel max response

Chain of Glucocorticoid receptor (Homo sapiens) (P04150 whole entry, looked up, the tested form may be a part): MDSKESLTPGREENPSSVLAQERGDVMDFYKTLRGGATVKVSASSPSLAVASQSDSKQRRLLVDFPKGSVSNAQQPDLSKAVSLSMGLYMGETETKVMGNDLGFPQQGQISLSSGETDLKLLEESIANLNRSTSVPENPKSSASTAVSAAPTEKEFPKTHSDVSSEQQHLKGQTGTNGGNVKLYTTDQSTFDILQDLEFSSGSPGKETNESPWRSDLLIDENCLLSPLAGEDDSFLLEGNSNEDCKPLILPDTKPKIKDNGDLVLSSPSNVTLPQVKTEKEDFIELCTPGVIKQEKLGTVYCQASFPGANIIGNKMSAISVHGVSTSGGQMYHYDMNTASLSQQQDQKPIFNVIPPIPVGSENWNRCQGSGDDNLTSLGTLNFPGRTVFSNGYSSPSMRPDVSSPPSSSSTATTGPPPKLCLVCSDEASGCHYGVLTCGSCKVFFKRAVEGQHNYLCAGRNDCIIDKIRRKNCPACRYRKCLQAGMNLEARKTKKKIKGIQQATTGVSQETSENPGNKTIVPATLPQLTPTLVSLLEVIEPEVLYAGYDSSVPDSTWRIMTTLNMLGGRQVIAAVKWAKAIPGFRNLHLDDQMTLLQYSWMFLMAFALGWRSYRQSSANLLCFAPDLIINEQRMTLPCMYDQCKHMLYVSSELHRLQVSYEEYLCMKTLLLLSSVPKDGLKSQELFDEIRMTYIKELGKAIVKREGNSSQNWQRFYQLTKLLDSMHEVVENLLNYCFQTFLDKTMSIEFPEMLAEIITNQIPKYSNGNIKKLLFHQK
Chain of 3',5'-cyclic-AMP phosphodiesterase 4B (Homo sapiens) (Q07343 whole entry, looked up): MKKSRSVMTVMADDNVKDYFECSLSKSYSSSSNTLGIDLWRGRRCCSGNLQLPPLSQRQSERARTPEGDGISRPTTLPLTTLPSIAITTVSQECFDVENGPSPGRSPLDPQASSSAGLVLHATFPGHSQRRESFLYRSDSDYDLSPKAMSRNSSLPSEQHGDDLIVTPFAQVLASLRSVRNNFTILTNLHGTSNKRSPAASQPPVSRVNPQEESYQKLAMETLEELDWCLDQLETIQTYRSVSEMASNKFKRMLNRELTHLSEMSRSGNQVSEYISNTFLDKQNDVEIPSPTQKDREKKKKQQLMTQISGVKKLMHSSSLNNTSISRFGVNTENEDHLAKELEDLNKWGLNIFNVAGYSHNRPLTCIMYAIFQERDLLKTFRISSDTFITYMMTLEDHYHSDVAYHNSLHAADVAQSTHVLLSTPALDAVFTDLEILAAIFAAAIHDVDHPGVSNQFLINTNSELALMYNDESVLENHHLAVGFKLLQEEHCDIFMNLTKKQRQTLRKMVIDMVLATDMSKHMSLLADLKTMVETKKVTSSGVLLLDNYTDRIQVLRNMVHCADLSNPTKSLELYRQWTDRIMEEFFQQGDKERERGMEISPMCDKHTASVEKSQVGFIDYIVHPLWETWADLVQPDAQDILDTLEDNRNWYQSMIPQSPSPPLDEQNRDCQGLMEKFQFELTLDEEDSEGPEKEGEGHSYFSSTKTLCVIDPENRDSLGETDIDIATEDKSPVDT
Chain of Cytochrome P450 1A2 (Homo sapiens) (P05177 whole entry, looked up): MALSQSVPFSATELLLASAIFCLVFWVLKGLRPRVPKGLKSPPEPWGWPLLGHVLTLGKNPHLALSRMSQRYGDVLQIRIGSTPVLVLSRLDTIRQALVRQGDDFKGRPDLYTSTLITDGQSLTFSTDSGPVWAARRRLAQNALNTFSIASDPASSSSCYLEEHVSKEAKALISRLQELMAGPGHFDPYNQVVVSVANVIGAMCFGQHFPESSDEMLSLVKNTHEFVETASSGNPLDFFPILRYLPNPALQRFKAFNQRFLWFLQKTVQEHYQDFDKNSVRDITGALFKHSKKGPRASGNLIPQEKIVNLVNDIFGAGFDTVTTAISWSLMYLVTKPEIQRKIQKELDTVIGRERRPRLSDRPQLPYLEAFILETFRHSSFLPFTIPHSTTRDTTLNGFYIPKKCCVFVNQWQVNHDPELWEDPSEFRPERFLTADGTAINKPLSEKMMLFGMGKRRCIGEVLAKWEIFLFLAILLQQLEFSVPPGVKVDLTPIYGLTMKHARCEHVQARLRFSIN
Chain of Luciferin 4-monooxygenase (Photinus pyralis) (P08659 whole entry, looked up): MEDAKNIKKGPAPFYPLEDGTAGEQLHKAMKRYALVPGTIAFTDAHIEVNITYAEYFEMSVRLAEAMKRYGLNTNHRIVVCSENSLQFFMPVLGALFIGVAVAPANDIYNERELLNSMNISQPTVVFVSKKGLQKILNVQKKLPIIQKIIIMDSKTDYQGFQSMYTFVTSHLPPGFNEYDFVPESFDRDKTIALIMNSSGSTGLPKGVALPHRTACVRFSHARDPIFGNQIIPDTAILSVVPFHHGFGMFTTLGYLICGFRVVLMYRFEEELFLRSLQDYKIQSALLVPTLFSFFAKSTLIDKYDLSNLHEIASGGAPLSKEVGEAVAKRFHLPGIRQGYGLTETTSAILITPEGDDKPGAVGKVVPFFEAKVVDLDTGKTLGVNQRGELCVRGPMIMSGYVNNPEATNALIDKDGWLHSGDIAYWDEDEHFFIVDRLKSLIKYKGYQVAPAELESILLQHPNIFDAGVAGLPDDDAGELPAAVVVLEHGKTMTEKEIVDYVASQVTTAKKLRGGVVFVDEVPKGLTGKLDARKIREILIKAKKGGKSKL
Chain of Pyruvate kinase (Leishmania mexicana) (Q27686 2-499 E452W): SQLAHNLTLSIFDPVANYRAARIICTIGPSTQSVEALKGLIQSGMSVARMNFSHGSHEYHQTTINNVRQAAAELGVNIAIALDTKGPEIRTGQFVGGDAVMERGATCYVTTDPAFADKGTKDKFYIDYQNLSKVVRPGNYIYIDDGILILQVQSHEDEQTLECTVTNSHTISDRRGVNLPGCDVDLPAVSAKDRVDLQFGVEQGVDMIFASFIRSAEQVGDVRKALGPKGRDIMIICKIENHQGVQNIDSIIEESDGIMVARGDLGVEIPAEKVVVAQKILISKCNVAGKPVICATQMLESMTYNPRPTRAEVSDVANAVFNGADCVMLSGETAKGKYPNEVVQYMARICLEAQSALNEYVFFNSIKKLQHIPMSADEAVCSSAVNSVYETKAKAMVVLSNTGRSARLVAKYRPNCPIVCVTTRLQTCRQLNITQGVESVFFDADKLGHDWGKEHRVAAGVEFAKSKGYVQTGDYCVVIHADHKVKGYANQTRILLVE
Chain of Guanine nucleotide-binding protein G(i) subunit alpha-1 (Homo sapiens) (P63096 whole entry, looked up): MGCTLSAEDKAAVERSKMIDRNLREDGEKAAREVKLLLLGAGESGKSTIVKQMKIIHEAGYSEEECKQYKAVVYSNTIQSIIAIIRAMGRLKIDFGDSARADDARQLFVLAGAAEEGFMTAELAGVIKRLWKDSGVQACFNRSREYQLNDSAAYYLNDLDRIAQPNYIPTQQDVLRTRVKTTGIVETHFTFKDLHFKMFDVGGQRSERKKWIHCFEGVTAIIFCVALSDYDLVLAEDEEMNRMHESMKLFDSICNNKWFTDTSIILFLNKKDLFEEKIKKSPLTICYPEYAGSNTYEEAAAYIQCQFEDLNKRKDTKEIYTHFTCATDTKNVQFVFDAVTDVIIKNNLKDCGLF
Chain of Pyruvate kinase PKM (Homo sapiens) (P14618 whole entry, looked up): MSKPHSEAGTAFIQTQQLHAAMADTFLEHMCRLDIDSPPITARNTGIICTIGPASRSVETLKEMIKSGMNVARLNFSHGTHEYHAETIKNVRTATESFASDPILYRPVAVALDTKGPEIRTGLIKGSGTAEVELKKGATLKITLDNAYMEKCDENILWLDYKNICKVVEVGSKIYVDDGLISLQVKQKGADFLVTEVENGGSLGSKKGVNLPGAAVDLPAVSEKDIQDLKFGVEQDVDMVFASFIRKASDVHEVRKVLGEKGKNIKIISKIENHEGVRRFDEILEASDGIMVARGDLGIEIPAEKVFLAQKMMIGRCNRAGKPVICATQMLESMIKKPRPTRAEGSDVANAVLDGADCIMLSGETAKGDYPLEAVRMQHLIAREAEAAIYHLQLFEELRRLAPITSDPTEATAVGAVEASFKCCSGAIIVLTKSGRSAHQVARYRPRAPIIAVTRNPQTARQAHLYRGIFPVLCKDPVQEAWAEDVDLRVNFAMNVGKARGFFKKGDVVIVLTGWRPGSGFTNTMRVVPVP
Chain of Ubiquitin carboxyl-terminal hydrolase 1 (Homo sapiens) (O94782 whole entry, looked up): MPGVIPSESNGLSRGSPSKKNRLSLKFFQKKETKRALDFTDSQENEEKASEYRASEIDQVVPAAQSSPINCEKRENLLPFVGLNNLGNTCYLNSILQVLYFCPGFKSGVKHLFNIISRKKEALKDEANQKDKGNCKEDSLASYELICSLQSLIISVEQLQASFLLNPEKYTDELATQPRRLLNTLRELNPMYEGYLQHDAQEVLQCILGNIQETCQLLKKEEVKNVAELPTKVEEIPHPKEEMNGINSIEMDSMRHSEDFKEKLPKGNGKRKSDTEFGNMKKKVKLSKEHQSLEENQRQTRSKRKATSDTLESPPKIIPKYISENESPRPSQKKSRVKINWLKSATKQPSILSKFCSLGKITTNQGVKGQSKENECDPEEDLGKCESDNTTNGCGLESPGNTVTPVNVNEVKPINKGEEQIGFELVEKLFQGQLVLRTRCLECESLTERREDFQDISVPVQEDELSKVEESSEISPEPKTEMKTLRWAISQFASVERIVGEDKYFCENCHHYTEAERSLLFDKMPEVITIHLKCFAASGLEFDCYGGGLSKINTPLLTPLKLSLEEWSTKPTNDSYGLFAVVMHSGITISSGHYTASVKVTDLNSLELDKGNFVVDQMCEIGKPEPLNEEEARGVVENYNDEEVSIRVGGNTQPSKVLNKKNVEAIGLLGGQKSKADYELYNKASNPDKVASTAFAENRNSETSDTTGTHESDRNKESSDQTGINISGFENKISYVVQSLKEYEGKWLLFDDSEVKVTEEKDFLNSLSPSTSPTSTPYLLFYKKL

CN(C)[C@@H]1C(=O)C(C(N)=O)=C(O)[C@]2(O)C(=O)C3=C(O)c4c(O)ccc(Cl)c4[C@H](O)[C@H]3C[C@@H]12
inactive: activity change, negative = inhibition ([1]; at 17.2 µM (top of the series)) -2.16% | activity change, negative = inhibition ([1]; at 38 µM (top of the series)) -12.4% | Potency [2] | activity change, negative = inhibition ([3]; at 17.2 µM (top of the series)) -15.3% | activity change, negative = inhibition ([3]; at 38 µM (top of the series)) -6.38% | activity, negative = inhibition ([4]; at 17.2 µM (top of the series)) -1.53% | activity, negative = inhibition ([4]; at 38 µM (top of the series)) 3.61% | Potency [5] > 46 µM and > 20.6 µM | Potency [6] | Potency [7] | Potency [8] | outcome [9] | outcome [10] | outcome [11] | activity change, negative = inhibition [12] 2.69% | outcome [13] | Potency [14] | outcome [15] | activity, negative = inhibition ([16]; parasite line A) -26.7% | Potency (AS120) | Potency (CP238) | Potency (FAB9)
8.96%: max response [12, 19]
4.73%: max response [12, 18]

CCCN[C@@H](C)C(=O)Nc1ccccc1C
11.7%: max response [12, 18]
inactive: activity change, negative = inhibition ([1]; at 17.2 µM (top of the series)) -5.22% | activity change, negative = inhibition ([1]; at 38 µM (top of the series)) 7.83% | Potency [2] | activity change, negative = inhibition ([3]; at 17.2 µM (top of the series)) -7.99% | activity change, negative = inhibition ([3]; at 38 µM (top of the series)) 0.91% | activity, negative = inhibition ([4]; at 17.2 µM (top of the series)) -2.53% | activity, negative = inhibition ([4]; at 38 µM (top of the series)) -11.1% | Potency [5] > 46 µM and > 20.6 µM | Potency [17] > 46 µM and > 20.6 µM | Potency [6] | Potency [7] | Potency [8] | outcome [9] | outcome [10] | outcome [11] | activity change, negative = inhibition [12] -0.0308% | outcome [13] | Potency [14] | outcome [15] | activity, negative = inhibition ([16]; parasite line A) 7.59% | activity, negative = inhibition ([16]; parasite line B) 9.71% | Potency (AS120) | Potency (CP238) | Potency (FAB9)
11.2%: max response [12, 19]
